Bioassay records as filed in PubChem BioAssay.
gsp agonist – agonists of gsp mutant (McCune-Albright syndrome) | AID 624287 | gsp mutant cells, cAMP HTRF, 30 min | Potency, µM (top dose mostly 76.9 µM), for inactives: at the top dose activation (cAMP increase), usual class: activators | actives 0.13% (n = 340,000); active = well fitted activation curve with a large enough effect; inconclusive = small, poorly fitted or top-dose-only effect, or another doubt; inactive = no such curve, though single readings can be large or run the other way; cell line not stated here;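 also: phosphodiesterase inhibitor Ro 20-1724 added with compounds to block cAMP breakdown; potency is read from the fitted curve at half-maximal effect; nearly all actives have a fitted effect of over 60% in size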
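Cells stably selected in G418 were plated at 2000/well, grown 16-24 hr, then given compounds in DMSO with the PDE inhibitor […] (300 uM solution added) for 30 min at 37C; cAMP was read by HTRF.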
gsp antagonist – antagonists of gsp mutant (McCune-Albright syndrome) | gsp-mutant cells, cAMP HTRF, 30 min | Potency, µM (series often up to 76.9 µM), inactives show at the highest dose activity change, negative = inhibition, hits mostly inhibitors | actives 0.4% (n = 340,000); calls by dose curve; cell line not stated here;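 also: intracellular cAMP measured with PDE inhibitor Ro 20-1724 present during compound exposure; potency is read from the fitted curve at half-maximal effect; % is scaled to controls: 0 for no effect and ±100 for the full control effect; nearly all actives have a fitted effect of over 65% in size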
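HTRF cAMP measurement after 30 min RT detection following 30 min, 37C compound treatment alongside […] (added as 300 uM solution) in G418-selected cells seeded at 2000/well and grown 16–24 h.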
TRPV1 ag – agonists of human vanilloid receptor 1 (TRPV1) | AID 540275 | TRPV1-expressing cells, Fluo-8 calcium influx, agonist mode | actives 0.19% (n = 320,000) | activation, % at 8.33 µM; in the data active = activation above about 80%; inconclusive = between about 30% and that limit; also: 0% is about no effect
Target sequence (Q8NER1 whole entry, looked up): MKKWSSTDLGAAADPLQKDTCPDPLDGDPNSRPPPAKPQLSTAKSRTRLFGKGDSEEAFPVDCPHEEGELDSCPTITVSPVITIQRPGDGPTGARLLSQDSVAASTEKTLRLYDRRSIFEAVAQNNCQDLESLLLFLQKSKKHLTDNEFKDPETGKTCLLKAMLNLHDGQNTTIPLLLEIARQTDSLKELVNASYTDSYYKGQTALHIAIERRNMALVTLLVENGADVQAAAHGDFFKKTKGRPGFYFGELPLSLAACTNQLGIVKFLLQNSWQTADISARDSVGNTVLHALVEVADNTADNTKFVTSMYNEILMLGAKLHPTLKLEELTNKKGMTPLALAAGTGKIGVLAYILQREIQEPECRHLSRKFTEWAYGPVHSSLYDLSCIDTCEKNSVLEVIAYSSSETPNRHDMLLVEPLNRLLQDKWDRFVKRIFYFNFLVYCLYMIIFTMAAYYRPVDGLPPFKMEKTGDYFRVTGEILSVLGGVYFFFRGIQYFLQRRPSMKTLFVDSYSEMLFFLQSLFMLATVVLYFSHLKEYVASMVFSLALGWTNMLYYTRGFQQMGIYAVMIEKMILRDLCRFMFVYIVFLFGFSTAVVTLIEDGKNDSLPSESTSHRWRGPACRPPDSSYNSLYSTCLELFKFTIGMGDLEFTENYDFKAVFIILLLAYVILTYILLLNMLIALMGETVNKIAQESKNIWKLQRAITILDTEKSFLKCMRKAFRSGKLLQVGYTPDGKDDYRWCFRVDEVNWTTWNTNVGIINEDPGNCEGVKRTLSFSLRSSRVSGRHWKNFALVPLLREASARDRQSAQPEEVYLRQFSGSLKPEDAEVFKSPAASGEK
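TRPV1-expressing cells were cultured overnight at 35.5C and loaded with Fluo-8 calcium dye for 40 to 90 min at room temperature. After a 10 s baseline, compound was added and calcium influx was read kinetically for 3 min (ex 480/em 520 nm).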
RXFP1 agonist – agonists of human relaxin receptor RXFP1; Q9HBX9; HEK293T-RXFP1 cAMP TR-FRET, 30 min; response scale: percent of porcine relaxin response, buffer zero; Potency, µM (doses to about 57.5 µM), without a hit: at the highest dose activation, actives largely listed as activators; actives 0.3% (n = 370,000); AID 2676; active = well fitted activation curve with a large enough effect; inconclusive = small, poorly fitted or top-dose-only effect; also: potency is read from the fitted curve at half-maximal effect; % is scaled to controls: 0 for no effect and ±100 for the full control effect; nearly all actives have a fitted effect of over 60% in size
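Agonist response is measured as cAMP accumulation in an RXFP1-transfected HEK293T line under PDE4 inhibition. Values are scaled between buffer-only and 29 nM porcine relaxin, and EC50s come from standard Hill equation fits.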
RXFP1 antagonist – antagonists of human relaxin receptor RXFP1; HEK293-RXFP1, relaxin-stimulated cAMP HTRF, 30 min; stronger effect = lower value; activity change, negative = inhibition, % at 57.5 µM; actives 0.59% (n = 350,000); Q9HBX9;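 active = activity change of -60% or lower, but not beyond a set lower limit; inconclusive = change between -60% and -40%, or beyond the set limit; inactive = change above -40%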; also: % is scaled to controls: 0 for no effect and ±100 for the full control effect
TRPV1 PAM – human TRPV1 potentiation. Q8NER1. TRPV1-expressing cells, Fluo-8 calcium influx, capsaicin EC20 potentiation. potentiation, % at 8.33 µM. actives 0.02% (n = 320,000). AID 540277; in the data active = potentiation above about 80%; inconclusive = between about 30% and that limit; also: 0% is about no effect
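Fluo-8 calcium influx in TRPV1-expressing cells, kinetic read (ex 480/em 520 nm). Compound added and read 3 min for agonist activity, followed by capsaicin at EC20 final and 2 min further read for enhancement.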
* = called active by the depositor; [ ] = dose if it differs, or a comment. This is a sample that favours compounds with a hit; in the whole collection about 1.1% have one here.

What do the screens show for `CCO[C@@H]1OC(C(=O)NCc2ccccc2)=C[C@H](C2CC2)[C@H]1CCCO`?
gsp agonist: inconclusive; gsp antagonist: -8%; TRPV1 ag: -1; RXFP1 agonist: 1%; TRPV1 PAM: -3

How did CCn1c(=O)n(CC)c2cc(N3CCCC3)c(NC(=O)c3cccc(OC)c3)cc21 do in these assays?
gsp agonist: inconclusive; gsp antagonist: -25%; TRPV1 ag: 13; RXFP1 agonist: 0%; RXFP1 antagonist: 1; TRPV1 PAM: -6

What do the screens show for `COc1ccc2nc(N3CCN(C(=O)c4ccco4)CC3)sc2c1`?
RXFP1 agonist: -1%; RXFP1 antagonist: -24

How did CCN(CC)CCCNc1ccc2ncn3c4ccc(O)cc4c(=O)c1c23 do in these assays?
gsp agonist: 11µM*; gsp antagonist: inconclusive; RXFP1 antagonist: -21

How did Cc1ccccc1C(=O)N1CCC(C(=O)Nc2nc3ccc(F)cc3s2)CC1 do in these assays?
gsp agonist: -1%; gsp antagonist: 40µM*; TRPV1 ag: 1; RXFP1 agonist: 2%; RXFP1 antagonist: -24; TRPV1 PAM: -24

What do the screens show for `Cc1cccc(NC(=S)N/N=C2/CCCCc3ccccc32)c1`?
gsp agonist: -6%; gsp antagonist: -4%; TRPV1 ag: -1; RXFP1 agonist: 0%; RXFP1 antagonist: 3; TRPV1 PAM: 3

How did COc1ccc(-c2oc3ncn4nc(COc5cccc(C)c5C)nc4c3c2-c2ccc(OC)cc2)cc1 do in these assays?
RXFP1 agonist: 3%

How did Fc1ccc(NC(=S)NC2CCN(Cc3ccccc3)CC2)cc1 do in these assays?
gsp agonist: -1%; gsp antagonist: -3%; TRPV1 ag: 24; RXFP1 agonist: 0%; RXFP1 antagonist: -6; TRPV1 PAM: -7

Results for O=C(O)[C@H](O)[C@@H](O)[C@H](O[C@@H]1O[C@H](CO)[C@H](O)[C@H](O)[C@H]1O)[C@H](O)CO ?
RXFP1 antagonist: -6

Results for CCCCNC(=O)CN1CCN(c2ncc(NC(=O)c3ccc(Cl)cc3)cc2C(=O)O)CC1 ?
RXFP1 agonist: 1%; RXFP1 antagonist: -2

Results for CCn1cc([N+](=O)[O-])c(C(=O)N2N=C(c3cccc4ccccc34)CC2c2ccccc2O)n1 (stereo not given) ?
gsp agonist: 14%; gsp antagonist: 28µM*; TRPV1 ag: 6; RXFP1 agonist: 1%; RXFP1 antagonist: -2; TRPV1 PAM: 6

How did O=C(NC(=S)Nc1ccccc1)c1ccc(Br)o1 do in these assays?
gsp agonist: -29%; gsp antagonist: -8%; TRPV1 ag: 20; RXFP1 agonist: 1%; RXFP1 antagonist: -16; TRPV1 PAM: -8

What do the screens show for `CCOc1ccccc1N(CC(=O)Nc1ccc(OC)c(Cl)c1)S(=O)(=O)c1ccccc1`?
RXFP1 agonist: 1%

What do the screens show for `Cc1ccccc1C(=O)NN1CC(C(=O)OCc2ccc(Cl)c(Cl)c2)CC1=O` (stereo not given)?
gsp agonist: 6%; gsp antagonist: 32µM*; TRPV1 ag: 3; RXFP1 agonist: 0%; RXFP1 antagonist: 0; TRPV1 PAM: 25

How did COc1nc(Nc2ccc(C(C)C)cc2)nc(OC)n1 do in these assays?
gsp agonist: 3%; gsp antagonist: -2%; TRPV1 ag: 2; RXFP1 agonist: -1%; RXFP1 antagonist: -23; TRPV1 PAM: 3

How did COc1ccccc1CCNC(=O)c1ccc(Br)s1 do in these assays?
gsp agonist: -32%; gsp antagonist: -4%; TRPV1 ag: inconclusive; RXFP1 agonist: -1%; RXFP1 antagonist: -8; TRPV1 PAM: -14

How did O=C(O)CC/C(=N/Nc1ccc([N+](=O)[O-])cc1)C(=O)O do in these assays?
gsp agonist: -63%; gsp antagonist: 9%; TRPV1 ag: -2; RXFP1 agonist: -2%; RXFP1 antagonist: 17; TRPV1 PAM: 0

Results for NS(=O)(=O)c1ccc(CCNC(=O)COC(=O)CCc2ccccc2)cc1 ?
gsp agonist: -14%; gsp antagonist: 2%; TRPV1 ag: 0; RXFP1 agonist: -1%; RXFP1 antagonist: 5; TRPV1 PAM: 6

Results for O=C1c2ccccc2CN1CCSC(=S)N1CCSCC1 ?
TRPV1 ag: 90*; RXFP1 agonist: 0%; TRPV1 PAM: 9

How did CCOC(=O)C(=Cc1ccc(Br)cc1)C(=O)OCC do in these assays?
gsp agonist: -9%; gsp antagonist: -3%; TRPV1 ag: inconclusive; RXFP1 agonist: 5%; RXFP1 antagonist: -96*; TRPV1 PAM: -21

Results for CCOC(=O)c1ccccc1NC(=O)Cn1cnc2c1c(=O)n(C)c(=O)n2C ?
gsp agonist: 28µM*; gsp antagonist: 13%; TRPV1 ag: 4; RXFP1 agonist: 4%; RXFP1 antagonist: 1; TRPV1 PAM: -3

What do the screens show for `O=c1cc(-c2ccccc2)nc(SCc2ccccc2F)[nH]1`?
gsp agonist: inconclusive; gsp antagonist: -4%; TRPV1 ag: -1; RXFP1 agonist: 0%; RXFP1 antagonist: 0; TRPV1 PAM: 2

What do the screens show for `CC(=O)c1ccc(N2CCN(C(=O)CCCn3c(=O)[nH]c4ccc(Br)cc4c3=O)CC2)cc1`?
gsp agonist: 20%; gsp antagonist: 35µM*; TRPV1 ag: -8; RXFP1 agonist: 0%; RXFP1 antagonist: -5; TRPV1 PAM: 2

How did O=C1CSc2ccc(S(=O)(=O)N3CCN(c4ccccc4)CC3)cc2N1 do in these assays?
gsp agonist: -15%; gsp antagonist: -6%; TRPV1 ag: inconclusive; RXFP1 agonist: 1%; RXFP1 antagonist: 6; TRPV1 PAM: -17

Results for CC(=O)Oc1ccc2c(c1)Oc1cc(OC(C)=O)ccc1C21OC(=O)c2ccccc21 ?
gsp agonist: 4%; gsp antagonist: inconclusive; TRPV1 ag: 140*; RXFP1 agonist: 0%; RXFP1 antagonist: -14; TRPV1 PAM: 12

What do the screens show for `COCCn1cc(C(=O)c2cc(Br)ccc2O)cc(C#N)c1=O`?
gsp agonist: -10%[15.4 µM]; gsp antagonist: -9%; TRPV1 ag: -6; RXFP1 agonist: 2%; RXFP1 antagonist: -3; TRPV1 PAM: -11

Results for O=C(NCc1ccc(Cl)cc1)C1CCN(S(=O)(=O)c2ccc(N3CCCC3=O)cc2)CC1 ?
gsp agonist: 11%; gsp antagonist: -11%; TRPV1 ag: 1; RXFP1 agonist: 4%; RXFP1 antagonist: -66*; TRPV1 PAM: -1

How did O=C1C=CC(=O)N1CCCCCCCCCCN1C(=O)C=CC1=O do in these assays?
gsp agonist: 9%; gsp antagonist: 35µM*; RXFP1 antagonist: -37

Results for C[C@H](O)CNC(=O)c1[nH]cnc1C(=O)Nc1cccc(Cl)c1 ?
gsp agonist: -9%; RXFP1 antagonist: 11
